Hits are enriched below; roughly 7.5% of the tested compounds scored in any of these assays.
HCV inhibitor: qHTS Assay for Inhibitors of Hepatitis C Virus (HCV) | Huh7.5.1 HCVcc-Cre infection, luciferase reporter, 44 h | Potency, µM (doses to about 41.8 µM), usual class: inhibitors | hit rate 3.4% among 340,000
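Reporter virus HCVcc-Cre (~0.5 moi) infects cells exposed to compound; seeding density 1,000 cells/well with 4 h settling beforehand. Luminescence, 15 sec read, taken 44 h post-infection following a 15 min RT substrate incubation.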
FBPA Giardia inh: qHTS Assay for Inhibitors of Fructose-1,6-bisphosphate Aldolase from Giardia Lamblia. A8B2U2. purified Giardia FBPA. Potency, µM (highest dose often 59.6 µM), actives largely listed as inhibitors. hit rate 0.71% among 290,000. AID 2451, 2010; also: nearly all actives have a fitted effect of over 55% in size
Target sequence (A8B2U2 whole entry, looked up): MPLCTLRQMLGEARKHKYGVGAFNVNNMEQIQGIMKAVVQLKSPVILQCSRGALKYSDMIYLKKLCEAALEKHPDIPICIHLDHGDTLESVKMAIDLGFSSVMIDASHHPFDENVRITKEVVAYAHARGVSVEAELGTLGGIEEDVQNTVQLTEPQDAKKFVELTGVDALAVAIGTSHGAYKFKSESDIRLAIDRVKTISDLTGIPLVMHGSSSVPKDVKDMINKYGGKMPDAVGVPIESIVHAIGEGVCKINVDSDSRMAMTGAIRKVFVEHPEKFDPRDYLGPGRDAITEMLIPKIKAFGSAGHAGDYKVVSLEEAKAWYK
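40 nM FBPA preincubated 10 min at RT with compound (up to 57.5 uM final), then substrate plus GAPDH/TPI/NAD/arsenate coupling and diaphorase/resazurin added. Fluorescence read after 20 min at RT, 525/598 nm.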
HCMV antiviral: qHTS Assay for inhibitors of the human cytomegalovirus (HCMV); hit rate 4.5% among 410,000; activity change, negative = inhibition, % at 57.5 µM; HFF cells, HCMV-luciferase reporter, 72 h; stronger effect = lower value; in the data active = activity change below about -60%; inconclusive = no clear call, values can overlap the other calls; inactive = above about -39%
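HFF cells seeded 16 h at 37C, treated with compounds, infected with luciferase-reporter HCMV at MOI 1 PFU/cell; luciferase read at 72 h post infection, normalized to buffer-only and Salinomycin controls.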
FMDV antiviral: High Throughput Screening for Foot and Mouth Disease Virus Antivirals; FMDV antiviral cell-based qHTS; Potency, µM (highest dose often 57.9 µM), actives largely listed as inhibitors; hit rate 1.2% among 410,000; AID 1159524, 2015; calls by dose curve; tested in HEK293T cells; also: read-out not given here; nearly all actives have a fitted effect of over 45% in size
VACV Venus inh: qHTS for Stage-Specific Inhibitors of Vaccinia Orthopoxvirus: Venus Reporter Primary qHTS | Potency, µM (doses to about 36.5 µM), most hits filed as inhibitors | Vaccinia virus Venus reporter expression, fluorescence | hit rate 0.46% among 330,000 | AID 720580, 2013; calls by dose curve; tested in A549 cells; also: nearly all actives have a fitted effect of over 30% in size
Vaccinia mCherry: qHTS for Stage-Specific Inhibitors of Vaccinia Orthopoxvirus: mCherry Reporter Primary qHTS. AID 720579, 2013. Vaccinia virus mCherry reporter infection, fluorescence. hit rate 0.63% among 310,000. Potency, µM (series often up to 36.5 µM), most hits filed as inhibitors; calls by dose curve; tested in A549 cells; also: nearly all actives have a fitted effect of over 35% in size
Large screens that a line does not name were inactive. Unless noted, calls follow the shape of the dose curve; as a rule, active = well fitted curve in the direction sought with a large enough effect; inconclusive = small, poorly fitted or top-dose-only effect, or another doubt; inactive = no such curve, though single readings can be large; an effect the other way counts as inactive or inconclusive.

CN(CC(=O)NCc1ccc(F)cc1)S(=O)(=O)c1ccc(Br)s1	HCMV antiviral -71, Vaccinia mCherry inconclusive
CC(Sc1n[nH]c(=O)[nH]c1=O)C(=O)OCc1ccccc1 (centres undefined)	FBPA Giardia inh inconclusive (no result: Vaccinia mCherry)
Cc1cc(C(=O)Nc2ccccc2-c2nc(CNC(=O)C3COc4ccccc4O3)c(C)o2)c(C)o1 (centres undefined)	none (no result: HCV inhibitor, FBPA Giardia inh, HCMV antiviral)
O=C1CN(C(=O)CSc2nc3ccccc3c(=O)n2CC2CCCO2)c2ccccc2N1 (centres undefined)	FMDV antiviral inconclusive (no result: VACV Venus inh, Vaccinia mCherry)
C=C1CCC(OC(C)=O)/C(C)=C/CC2[C@H]1CC2(C)C (some centres undefined)	none (no result: HCV inhibitor, HCMV antiviral)
NS(=O)(=O)c1ccc(NC(=O)c2nc(S(=O)(=O)Cc3ccccc3F)ncc2Cl)cc1	none (no result: HCV inhibitor, FBPA Giardia inh, HCMV antiviral, FMDV antiviral)
CCCN1CNc2c(c(=O)[nH]c(=S)n2CCc2cccc(C)c2C)C1	none (no result: HCV inhibitor, FBPA Giardia inh, HCMV antiviral, FMDV antiviral)
Cc1[nH]n(-c2ccccc2)c(=O)c1N=Nc1ccccc1O	HCV inhibitor 4.47µM, HCMV antiviral -99.2
COc1cccc(-c2csc(-c3c(N)c(C(=O)c4ccccc4)n4ccccc34)n2)c1	none (no result: HCV inhibitor, FBPA Giardia inh)
O=C1C=Cc2ccccc2C1=O	FBPA Giardia inh 3.5µM (no result: HCMV antiviral, FMDV antiviral, VACV Venus inh, Vaccinia mCherry)
O=C1CCC(=O)N1CC(=O)N1CCCc2ccccc21	none
COc1cccc2c1Oc1cc([N+](=O)[O-])cc(N(C)C(C)=O)c1C=C2	HCV inhibitor inconclusive, Vaccinia mCherry 7.1µM
COc1ccc(S[C@]2(C(=O)N3CCCC3)CC(=O)N(c3ccccc3)[C@@H]2c2ccc(OC)cc2)cc1	none (no result: HCV inhibitor, FBPA Giardia inh, FMDV antiviral, VACV Venus inh, Vaccinia mCherry)
COc1cc([N+](=O)[O-])c(OC)cc1Nc1ccccc1C(=O)O	none (no result: HCV inhibitor, FBPA Giardia inh, FMDV antiviral, VACV Venus inh, Vaccinia mCherry)
Cc1ccccc1NC(=O)c1c(NC(=O)c2ccccc2)sc2c1CCC2	none (no result: HCV inhibitor, FBPA Giardia inh)
Cc1ccc(C)c(N2CCN(CCCNC(=O)Cn3ncc4c5ccccc5n(C)c4c3=O)CC2)c1	HCMV antiviral -60 (no result: HCV inhibitor, FBPA Giardia inh)
CCCSc1ncc(Cl)c(C(=O)NCc2ccc(OC)cc2)n1	HCMV antiviral inconclusive (no result: HCV inhibitor, FBPA Giardia inh)
N#C/C(C(N)=O)=c1/ccc2c(c1)N1C3=C(CCCC3)CC3CCCCC31N=2 (centres undefined)	HCMV antiviral -68, FMDV antiviral inconclusive
COc1ccc(NC(=O)CN(C)C(=O)C(Sc2ccccc2)c2ccccc2)cc1 (centres undefined)	HCV inhibitor inconclusive, HCMV antiviral -71.9 (no result: FBPA Giardia inh, VACV Venus inh, Vaccinia mCherry)
CCN1C(N(C)CCc2c[nH]c3ccccc23)=N[C@@H](c2cccc(C(F)(F)F)c2)C(C(=O)OC)=C1C	HCV inhibitor 25.1µM, VACV Venus inh inconclusive (no result: FBPA Giardia inh, HCMV antiviral)
Cn1ncc2c(N3CCN(c4cccc(Cl)c4)CC3)ncnc21	FMDV antiviral 15.8µM, Vaccinia mCherry inconclusive (no result: HCV inhibitor, FBPA Giardia inh)
COc1cccc(C(=O)NCCC(=O)NCc2cc(=O)n(C)c(=O)n2C)c1	none (no result: VACV Venus inh, Vaccinia mCherry)
CC(C)C(=O)N1CCN(c2ccc(NC(=O)c3ccc([N+](=O)[O-])o3)cc2Cl)CC1	HCV inhibitor 10µM, FBPA Giardia inh inconclusive, HCMV antiviral -99.9, FMDV antiviral 25.1µM, VACV Venus inh inconclusive, Vaccinia mCherry inconclusive
CCOc1cc(N2CCOCC2)c(OCC)cc1NC(=O)COc1ccccc1[N+](=O)[O-]	HCV inhibitor inconclusive
O=c1cc(N=Nc2ccc(Cl)cc2)[nH]c(=O)[nH]1	HCV inhibitor inconclusive, FBPA Giardia inh inconclusive, HCMV antiviral -100, FMDV antiviral 25µM
O=C(Cn1ccn(-c2ccc(F)cc2)c(=O)c1=O)NCCc1ccccc1	HCMV antiviral inconclusive (no result: HCV inhibitor, FBPA Giardia inh)
O=C(CSc1ccc(-c2ccccn2)nn1)Nc1cccc(F)c1	HCV inhibitor inconclusive, VACV Venus inh inconclusive, Vaccinia mCherry inconclusive (no result: FBPA Giardia inh)
O=C(c1[nH]ncc1-c1ccccc1)C1CO1 (centres undefined)	none
CCCCNS(=O)(=O)c1ccc2nc(-c3cccnc3)cc(C(=O)NCCC)c2c1	HCMV antiviral -66.0, VACV Venus inh inconclusive (no result: HCV inhibitor, FBPA Giardia inh)
CCc1cccc(NC(=O)c2ccc3c(=O)n4c(nc3c2)CCCCC4)c1	HCV inhibitor 13µM
O=C(Nc1cccc(S(=O)(=O)NC2=NCCCCC2)c1)c1cc(-c2ccccc2Cl)nc2ccccc12	HCV inhibitor inconclusive, HCMV antiviral -63.7

From PubChem BioAssay
